Measured values as given in PubChem BioAssay AID1159580 (chemical genetic matrix, 2015).
Out of some 5,500 compounds screened, about 2,000 (36%) were called active. Not shown: some 18% with an inconclusive outcome. Cut-off read from the data, not from the text of the source: active = normalized growth mostly below about 0.91 (no sharp cut-off); inconclusive = no clear call, values can overlap the other calls; inactive = mostly above about 0.92. This is one part of the list.

Test: chemical genetic growth profiling, strain panel (AID 1159580);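 note: tested at 20 µM; growth read once vehicle control cultures reached saturation at 30 °C; 1 = growth at the plate median or of vehicle wells; lower values mean less growth of the strain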
Conditions: growth OD

Measured: normalized growth

CC(=O)Oc1ccc2c(c1)CCC1C2CC[C@@]2(C)C1CC[C@@H]2OC(C)=O (stereo not given in full)
active: S. cerevisiae deletion strains, locus YLR262C, strain YPT6 (second series), stronger effect = lower value 0.663
inactive: S. cerevisiae deletion strains, locus YJR075W, strain HOC1, stronger effect = lower value 0.957 | S. cerevisiae deletion strains, locus YKL009W, strain mrt4, stronger effect = lower value 0.956 | S. cerevisiae deletion strains, locus YKL068W, stronger effect = lower value 0.971 | S. cerevisiae deletion strains, locus YKL085W, strain MDH1 (second series), stronger effect = lower value 0.959 | S. cerevisiae deletion strains, locus YKL085W, strain MDH1, stronger effect = lower value 0.959 | S. cerevisiae deletion strains, locus YKL160W, strain elf1, stronger effect = lower value 1 | S. cerevisiae deletion strains, locus YKL190W, strain CNB1, stronger effect = lower value 0.961 | S. cerevisiae deletion strains, locus YKR001C, strain vps1, stronger effect = lower value 0.98 | S. cerevisiae deletion strains, locus YKR026C, strain gcn3, stronger effect = lower value 0.973 | S. cerevisiae deletion strains, locus YKR091W, strain srl3, stronger effect = lower value 0.99 | S. cerevisiae deletion strains, locus YLL001W, strain dnm1, stronger effect = lower value 0.96 | S. cerevisiae deletion strains, locus YLL026W, stronger effect = lower value 0.991 | S. cerevisiae deletion strains, locus YLL041C, strain sdh2, stronger effect = lower value 0.996 | S. cerevisiae deletion strains, locus YLR027C, strain aat2, stronger effect = lower value 0.997 | S. cerevisiae deletion strains, locus YLR039C, strain RIC1, stronger effect = lower value 0.838 | S. cerevisiae deletion strains, locus YLR058C, strain SHM2, stronger effect = lower value 0.968 | S. cerevisiae deletion strains, locus YLR102C, strain apc9, stronger effect = lower value 0.968 | S. cerevisiae deletion strains, locus YLR113W, strain HOG1, stronger effect = lower value 0.911 | S. cerevisiae deletion strains, locus YLR221C, strain rsa3, stronger effect = lower value 0.958 | S. cerevisiae deletion strains, locus YLR258W, strain gsy2, stronger effect = lower value 0.991 | S. cerevisiae deletion strains, locus YLR262C, strain YPT6, stronger effect = lower value 0.729 | S. cerevisiae deletion strains, locus YLR268W, strain sec22, stronger effect = lower value 0.986 | S. cerevisiae deletion strains, locus YLR320W, strain mms22, stronger effect = lower value 0.908 | S. cerevisiae deletion strains, locus YLR330W, strain CHS5, stronger effect = lower value 0.981 | S. cerevisiae deletion strains, locus YLR342W, strain FKS1 (second series), stronger effect = lower value 1.03 | S. cerevisiae deletion strains, locus YLR342W, strain FKS1, stronger effect = lower value 0.969 | S. cerevisiae deletion strains, locus YLR357W, strain rsc2, stronger effect = lower value 1 | S. cerevisiae deletion strains, locus YLR370C, strain arc18, stronger effect = lower value 0.977 | S. cerevisiae deletion strains, locus YLR371W, strain rom2, stronger effect = lower value 0.981 | S. cerevisiae deletion strains, locus YLR384C, strain iki3, stronger effect = lower value 0.985 | S. cerevisiae deletion strains, locus YLR418C, strain cdc73, stronger effect = lower value 0.963 | S. cerevisiae deletion strains, locus YML016C, strain PPZ1, stronger effect = lower value 0.974 | S. cerevisiae deletion strains, locus YML032C, strain rad52, stronger effect = lower value 0.974 | S. cerevisiae deletion strains, locus YML120C, strain ndi1, stronger effect = lower value 0.97 | S. cerevisiae deletion strains, locus YML124C, strain tub3, stronger effect = lower value 0.965 | S. cerevisiae deletion strains, locus YMR058W, strain fet3, stronger effect = lower value 1 | S. cerevisiae deletion strains, locus YMR078C, strain ctf18, stronger effect = lower value 0.964 | S. cerevisiae deletion strains, locus YMR125W, strain sto1, stronger effect = lower value 0.994 | S. cerevisiae deletion strains, locus YMR129W, stronger effect = lower value 0.989 | S. cerevisiae deletion strains, locus YMR205C, strain PFK2, stronger effect = lower value 0.947 | S. cerevisiae deletion strains, locus YMR223W, strain ubp8, stronger effect = lower value 0.984 | S. cerevisiae deletion strains, locus YMR231W, strain pep5, stronger effect = lower value 1.02 | S. cerevisiae deletion strains, locus YMR263W, strain SAP30, stronger effect = lower value 0.967 | S. cerevisiae deletion strains, locus YMR307W, strain GAS1, stronger effect = lower value 1.12 | S. cerevisiae deletion strains, locus YNL067W, strain RPL9B, stronger effect = lower value 0.957 | S. cerevisiae deletion strains, locus YNL071W, strain lat1, stronger effect = lower value 0.97 | S. cerevisiae deletion strains, locus YNL128W, strain TEP1, stronger effect = lower value 0.986 | S. cerevisiae deletion strains, locus YNL183C, strain NPR1, stronger effect = lower value 0.894 | S. cerevisiae deletion strains, locus YNL209W, strain ssb2, stronger effect = lower value 1.02 | S. cerevisiae deletion strains, locus YNL233W, strain BNI4, stronger effect = lower value 0.938 | S. cerevisiae deletion strains, locus YNL248C, strain rpa49, stronger effect = lower value 0.986 | S. cerevisiae deletion strains, locus YNL250W, strain rad50, stronger effect = lower value 0.972 | S. cerevisiae deletion strains, locus YNL271C, strain bni1, stronger effect = lower value 0.996 | S. cerevisiae deletion strains, locus YNL298W, strain CLA4, stronger effect = lower value 0.969 | S. cerevisiae deletion strains, locus YNL307C, strain MCK1, stronger effect = lower value 0.958 | S. cerevisiae deletion strains, locus YNL322C, strain KRE1 (second series), stronger effect = lower value 0.988 | S. cerevisiae deletion strains, locus YNR049C, strain mso1, stronger effect = lower value 0.99 | S. cerevisiae deletion strains, locus YNR052C, strain pop2, stronger effect = lower value 0.985 | S. cerevisiae deletion strains, locus YOL006C, strain TOP1, stronger effect = lower value 0.796 | S. cerevisiae deletion strains, locus YOL012C, strain htz1 1.06 | S. cerevisiae deletion strains, locus YOL147C, strain pex11, stronger effect = lower value 0.969 | S. cerevisiae deletion strains, locus YOR001W, strain rrp6, stronger effect = lower value 0.972 | S. cerevisiae deletion strains, locus YOR061W, strain CKA2, stronger effect = lower value 0.937 | S. cerevisiae deletion strains, locus YOR069W, strain VPS5, stronger effect = lower value 0.987 | S. cerevisiae deletion strains, locus YOR070C, strain gyp1, stronger effect = lower value 1.01 | S. cerevisiae deletion strains, locus YOR080W, strain dia2, stronger effect = lower value 1.02 | S. cerevisiae deletion strains, locus YOR083W, strain WHI5, stronger effect = lower value 0.936 | S. cerevisiae deletion strains, locus YOR106W, strain vam3, stronger effect = lower value 1.03 | S. cerevisiae deletion strains, locus YOR136W, strain idh2, stronger effect = lower value 0.982 | S. cerevisiae deletion strains, locus YOR144C, strain elg1, stronger effect = lower value 0.968 | S. cerevisiae deletion strains, locus YOR184W, strain ser1, stronger effect = lower value 0.906 | S. cerevisiae deletion strains, locus YOR231W, strain MKK1, stronger effect = lower value 0.923 | S. cerevisiae deletion strains, locus YOR265W, strain rbl2, stronger effect = lower value 0.992 | S. cerevisiae deletion strains, locus YOR270C, strain vph1, stronger effect = lower value 0.968 | S. cerevisiae deletion strains, locus YOR290C, strain snf2, stronger effect = lower value 0.968 | S. cerevisiae deletion strains, locus YOR316C, strain cot1, stronger effect = lower value 0.965 | S. cerevisiae deletion strains, locus YPL051W, strain arl3, stronger effect = lower value 1.01 | S. cerevisiae deletion strains, locus YPL055C, strain LGE1, stronger effect = lower value 0.838 | S. cerevisiae deletion strains, locus YPL078C, strain atp4, stronger effect = lower value 1.04 | S. cerevisiae deletion strains, locus YPL106C, strain sse1, stronger effect = lower value 1.03 | S. cerevisiae deletion strains, locus YPL240C, strain hsp82, stronger effect = lower value 1 | S. cerevisiae deletion strains, locus YPL241C, strain CIN2, stronger effect = lower value 0.972 | S. cerevisiae deletion strains, locus YPL256C, strain CLN2, stronger effect = lower value 0.924 | S. cerevisiae deletion strains, locus YPR119W, strain clb2, stronger effect = lower value 0.955 | S. cerevisiae deletion strains, locus YPR141C, strain kar3, stronger effect = lower value 0.97 | S. cerevisiae deletion strains, locus YPR163C, strain tif3, stronger effect = lower value 0.979 | S. cerevisiae deletion strains, locus YPR167C, strain met16, stronger effect = lower value 0.975 | S. cerevisiae deletion strains, strain wtn01, stronger effect = lower value 0.972 | S. cerevisiae strains, strain wild type, stronger effect = lower value 0.958
